Assay outcomes (PubChem)
This is a sample that favours compounds with a hit; in the whole collection about 4.7% have one here.
HSP90 inh: blocks HSP90-mediated luciferase refolding in reticulocyte lysate; 290,000 compounds, 0.91% hits; AID 1789; inhibition, % at 5.6 µM; Rabbit reticulocyte lysate, luciferase refolding luminescence, 3 h;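 active means inhibition above the screen-wide mean plus 3 SD, computed separately per campaign, cut at about 16% in these data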;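 further: 0% = DMSO wells and 100% = 60 µM geldanamycin wells; inhibitors lower the luminescence because luciferase stays unfolded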
TROY signal inh: TROY signaling inhibition; Q293 LMP1-TROYcd NF-kB luciferase reporter, 4 h; AID 1347056; inhibition, % at 10 µM; 360,000 compounds, 0.98% hits;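 active means compounds whose plate-normalised and pattern-corrected inhibition of the luciferase reporter signal at the single screening dose is 50% or more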
TWEAK Fn14 block: blocks TWEAK-Fn14 interaction in a reporter cell assay; TWEAK-stimulated Fn14 reporter cells, luciferase luminescence, 8 h; inhibition, % at 10 µM; 360,000 compounds, 2% hits; AID 1159606; in the data active means inhibition above about 50%
HSF1 inhib: HSF1 inhibition; NIH3T3-HGL HSE-luciferase, MG132-induced, luminescence 8 h; stronger effect = lower value; activity change, negative = inhibition, % at 7.5 µM (by protocol); 300,000 compounds, 0.77% hits;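 active means more than half of replicate wells show activity change below -50%, luminescence cut by over half; inconclusive means some wells, but at most half, below -50%; inactive means no replicate well below -50%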;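 further: luciferase reports HSF-1 transcriptional activity via heat shock element; 0% = median of DMSO wells and -100% = zero luminescence signal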
EBV LMP1 NFkB: reduces LMP1-driven NF-kappaB luciferase signal; 350,000 compounds, 0.69% hits; LMP1-induced NF-kappaB luciferase reporter cells, luminescence; inhibition, % at 12.5 µM; in the data active means inhibition above about 41%; inconclusive means no clear call, values can overlap the other calls;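 further: 0% = neutral control wells and 100% = reference inhibitor control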
HSF1 activator: increases HSF-1 driven luciferase reporter signal; NIH3T3-HGL HSF-1 luciferase reporter, MG132, 8 h; 100% = twice DMSO control signal; activation, % at 9 µM; 300,000 compounds, 1.7% hits;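 active means mean replicate activation of at least 50% with a set share of replicates each reaching 50%; inconclusive means only one of those two conditions met; inactive means mean below 50% and too few replicates reaching it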;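 further: 0% = median of the neutral control wells and 100% = twice that signal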
Active calls of the source: *; ? = inconclusive; / = no result given.

SMILES | HSP90 inh | TROY signal inh | TWEAK Fn14 block | HSF1 inhib | EBV LMP1 NFkB | HSF1 activator
CCOc1ccc(CN(C)C(=O)CNC(=O)c2ccc3ccccc3c2)cc1OC | 5 | 3 | 9 | 21 | 4 | 84*
COc1ccc(C(=O)c2[nH]c(N)c(C(=O)NCCc3c[nH]c4ccccc34)c2-c2c(F)cccc2Cl)cc1 | / | 23 | 54* | / | / | /
COC(=O)c1ccccc1Sc1ncnc2onc(C)c12 | 6 | 16 | 37 | 72 | 7 | 86*
O=C(c1ccc(S(=O)(=O)c2ccccc2Cl)c([N+](=O)[O-])c1)N1CCCCCC1 | 2 | 25 | 66* | 1 | 10 | 4
CCOC(=O)c1ccc(-n2c(CN3CCC(O)CC3)nc3ccc([N+](=O)[O-])cc3c2=O)cc1 | 4 | 53* | 29 | 4 | -6 | 2
O=C(Nc1ccc2c(c1)OCCO2)C1CCN(C(=O)c2ccc(Br)cc2)CC1 | -1 | -18 | -4 | -7 | 6 | -1
CCc1nccn1C(=O)c1cnn2c(C(F)F)cc(-c3ccccc3)nc12 | 0 | / | / | -88* | / | -91
CNC(=O)C[C@H]1C(=O)N(c2ccc(Br)cc2)C[C@@H]1C | / | -23 | 9 | / | -3 | /
CC(=O)Nc1cc(-c2ccc(S(C)(=O)=O)cc2)cn2c(-c3ccc(F)c(Cl)c3)cnc12 | / | -3 | -25 | / | / | /
C#CCSc1nnc(-c2ccc(C)cc2)o1 | 4 | -50 | 17 | 37 | -12 | 61*
O=C1OC(NC(=O)c2ccccc2)C(n2cc(CO)nn2)=C1Cl (stereo not given) | 2 | 8 | -4 | -62* | 1 | -67
CCSC1=C(C#N)C(c2ccc(C)o2)CC(=O)N1 (stereo not given) | -3 | -14 | -3 | -4 | 49* | -15
COc1ccc(-c2csc3nc(-c4ccccc4)oc(=O)c23)cc1OC | -2 | -6 | 16 | -1 | 0 | 0
CCn1c(=Nc2ccc(N3CCOCC3)cc2)ccc2ccccc21 | 3 | 3 | -7 | -4 | 3 | -17
S=C(NCc1ccccc1)NCc1ccco1 | -3 | 10 | 12 | 18 | -4 | 56*
Cc1c(/C=N/NC(=O)c2ccc(Br)o2)cnn1C | 0 | -24 | -13 | 21 | -1 | 61*
CCOc1ccc(NS(=O)(=O)c2ccc(SC)cc2)cc1 | 3 | / | 81* | 6 | 8 | -6
Clc1ccccc1CN(Cc1ccccc1)C(c1cccs1)c1nnnn1C1CCCC1 (stereo not given) | 3 | 13 | 13 | 11 | 7 | -1
OC[C@@H]1CN(Cc2ccc(-c3ccccc3)cc2)C[C@H](n2cnc3c(Nc4ccccc4)ncnc32)O1 | / | 39 | 92* | / | / | /
O=C(CN1C(=O)c2ccccc2S1(=O)=O)c1cccc(Br)c1 | 1 | 80* | 99* | -35 | 4 | -36
Cc1occc1C(=O)N/N=C/C(Br)=C\c1ccccc1 | 5 | -50 | 17 | 230 | -18 | 363*
CCOCCCNS(=O)(=O)c1ccc2c(c1)oc(=O)n2CC(=O)OCC | 6 | 19 | -8 | -1 | -1 | 2
CCN(CC)S(=O)(=O)c1cccc(-c2nnc(SCC(N)=O)n2CCc2ccccc2)c1 | 2 | -3 | 3 | -60* | -2 | -65
CC(=O)N(C)c1ccc(NS(=O)(=O)Cc2ccccc2)cc1 | 3 | 57* | 45 | -37 | -6 | -51
O=C(COC(=O)C1=COCCO1)Nc1ccccc1Oc1ccccc1 | -3 | 11 | 64* | -9 | 8 | -11
SMILES | HSP90 inh | TROY signal inh | TWEAK Fn14 block | HSF1 inhib | EBV LMP1 NFkB | HSF1 activator
O=C(Nc1ccc(CN2CCOCC2)cc1)c1cc2ccccc2o1 | 2 | 10 | 2 | 10 | -15 | 9
Cc1ccc(C)c(N2CCN(C(=O)Cn3cccc3)CC2)c1 | 1 | 12 | 5 | 1 | 8 | -3
Cc1cc(C)c(NC(=O)c2ccc3c(c2)NC(=O)C(C)S3)c(C)c1 (stereo not given) | / | -1 | 13 | / | 0 | /
CC1=NN(C(N)=S)C(=O)C1N=Nc1ccc(S(N)(=O)=O)cc1 (stereo not given) | 1 | 27 | -19 | 0 | 6 | 17
CCOC(=O)C1=CCN(S(=O)(=O)c2ccc(Br)cc2)C1c1ccc(C)cc1 (stereo not given) | / | -4 | 1 | / | / | /
C=CCSC1=C(C#N)C(c2cccc(OC)c2)CC(=O)N1 (stereo not given) | 0 | -5 | 17 | 8 | 3 | 51*
c1ccc2c(-c3cnc4cccnn34)cncc2c1 | / | 4 | 22 | / | / | /
Cc1cc(C)n2c(Nc3ccc4c(c3)OCCO4)c(CCc3ccccc3)nc2n1 | / | 17 | 36 | / | / | /
COc1cc(-c2nc(-c3cccnc3)no2)cc(OC)c1OC | -1 | -10 | -8 | 3 | 8 | -6
CC(=O)NC(c1ccc(F)c(F)c1)c1nc(-c2ccccc2C)cs1 (stereo not given) | / | -16 | -14 | / | / | /
Cc1c(O)ccc(/C(Cc2ccc3ccccc3n2)=N\O)c1O | 1 | 20 | 25 | 38 | -11 | 70*
C[C@@H]1CN([C@@H](C)CO)C(=O)c2cc(NC(=O)Nc3ccccc3)ccc2O[C@@H](C)CCCCO[C@H]1CN(C)C(=O)Nc1ccc(C(F)(F)F)cc1 | / | 15 | 13 | / | 9 | /
Cc1ccc(OCc2nc(-c3ccccn3)no2)cc1 | 5 | -23 | 31 | 41 | -20 | 63*
O=C(Nc1ccc(F)c(Cl)c1)c1cc(C2CCCN(S(=O)(=O)c3cccc4cccnc34)C2)on1 (stereo not given) | / | 21 | 36 | / | / | /
O=C(CSc1n[nH]c(=O)[nH]c1=O)N1CCCCCC1 | -2 | 10 | 1 | 0 | -15 | 41
O=C(Nc1cccc2ncccc12)c1ccc2c(c1)OCCO2 | -1 | / | 83* | -4 | 9 | 22
Cc1cc(-c2ccc(C)c(S(=O)(=O)NCCCN3CCCCCC3)c2)on1 | 4 | 9 | -5 | 2 | -6 | 18
N#C/C(=C\c1c(Cl)cccc1Cl)c1nc2ccccc2[nH]1 | 1 | -24 | -35 | 2 | 6 | 11
Cc1cn([C@H]2C[C@H](O)[C@@H](CNS(=O)(=O)N3CCCC3)O2)c(=O)[nH]c1=O | / | -1 | 1 | / | 7 | /
O=C(NC1CCCCC1)C(c1ccnc2ccccc12)N1CCc2ccccc2C1 (stereo not given) | / | -25 | -4 | / | / | /
COc1cccc2c1C(=N)c1c(O)c3c(c(O)c1C2=O)CC(O)(C(C)=O)CC3OC1CC(N)C(O)C(C)O1 (stereo not given) | / | -43 | -139 | / | 53* | /
OC(c1ccccc1)(c1ccccc1)C1CCN(CCCOc2ccc3c(c2)CCCC3)CC1 | / | 15 | -16 | / | / | /
COc1ccc(-c2cn3cccc(C)c3n2)cc1Br | -2 | -79 | -58 | 41 | -48 | 62*
